Assay results published in PubChem BioAssay (NCI).
About 83,000 compounds went through this panel and 20% of them were active in at least one assay; those are over-represented in the sample as a whole.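 How to read the values: 0–100, growth inhibition (40 = 60% inhibited); 0, no net growth; -100 to 0, cell death (-40 = 40% of starting cells died; -100 = all dead).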 Active and inactive are the calls of the source. Rule for the calls: active = growth percent below 10; inactive = the rest.

Tests used:
Assay in all cases: NCI-60 one-dose screen, 48 h (100 = growth as untreated, 0 = no growth, -100 = all killed)
Settings in all cases: 10 µM unless noted
HCT-15 colon = test system: HCT-15 colon
HT29 colon = test system: HT29 colon
SNB-75 CNS = test system: SNB-75 CNS
SNB-19 CNS = test system: SNB-19 CNS
U251 CNS = test system: U251 CNS
PC-3 prostate = test system: PC-3 prostate
UACC-62 melanoma = test system: UACC-62 melanoma
LOX IMVI melanoma = test system: LOX IMVI melanoma
SK-MEL-28 melanoma = test system: SK-MEL-28 melanoma
SK-MEL-2 melanoma = test system: SK-MEL-2 melanoma
EKVX NSCLC = test system: EKVX NSCLC
SN12C renal = test system: SN12C renal
UO-31 renal = test system: UO-31 renal
TK-10 renal = test system: TK-10 renal
ACHN renal = test system: ACHN renal
CAKI-1 renal = test system: CAKI-1 renal
A498 renal = test system: A498 renal
CCRF-CEM leukemia = test system: CCRF-CEM leukemia
MOLT-4 leukemia = test system: MOLT-4 leukemia
SK-MEL-5 melanoma = test system: SK-MEL-5 melanoma

Measured: growth

COc1ccc(-c2csc3c2-n2cccc2C3=O)cc1O
inactive: HCT-15 colon 17.4% | HT29 colon 23.9% | SNB-75 CNS 46.5% | SNB-19 CNS 41.4% | PC-3 prostate 17.2% | UACC-62 melanoma 29.4% | LOX IMVI melanoma 22.5% | SK-MEL-28 melanoma 61.5% | SK-MEL-2 melanoma 26.9% | EKVX NSCLC 56% | SN12C renal 29.6% | UO-31 renal 31.5% | TK-10 renal 51.3% | ACHN renal 31.7% | CAKI-1 renal 43.1% | A498 renal 38.5%
active: U251 CNS 4.86% | CCRF-CEM leukemia 0.363% | MOLT-4 leukemia -10.8%

O=S(=O)(/N=C1C=C/C(=N\S(=O)(=O)c2ccccc2)c2ccccc2\1)c1ccccc1
inactive: HCT-15 colon 106% | HT29 colon 118% | SNB-75 CNS 96.1% | SNB-19 CNS 116% | U251 CNS 92.6% | PC-3 prostate 79.6% | UACC-62 melanoma 104% | LOX IMVI melanoma 68.9% | SK-MEL-28 melanoma 101% | SK-MEL-2 melanoma 114% | EKVX NSCLC 104% | SN12C renal 101% | UO-31 renal 67.1% | TK-10 renal 147% | ACHN renal 105% | CAKI-1 renal 99.4% | A498 renal 117% | CCRF-CEM leukemia 71.7%

COc1cc(/C=C/C(=O)C2=C(/C=C/c3ccc(O)c(OC)c3)NC(=O)NC2c2ccc(O)c(OC)c2)ccc1O (configuration not stated)
inactive: HCT-15 colon 97.4% | HT29 colon 54.1% | SNB-75 CNS 65.8% | SNB-19 CNS 96.5% | U251 CNS 86.3% | PC-3 prostate 76.7% | UACC-62 melanoma 94.2% | LOX IMVI melanoma 98.7% | SK-MEL-28 melanoma 103% | SK-MEL-2 melanoma 105% | SN12C renal 93.6% | UO-31 renal 84.4% | ACHN renal 88.2% | CAKI-1 renal 93.9% | A498 renal 101% | CCRF-CEM leukemia 69.8% | MOLT-4 leukemia 70.3%

Cn1c2ccccc2c2nn(Cc3ccccc3)c(=O)nc21
inactive: HCT-15 colon 94.6% | HT29 colon 112% | SNB-75 CNS 77% | SNB-19 CNS 106% | U251 CNS 106% | PC-3 prostate 99.4% | UACC-62 melanoma 108% | LOX IMVI melanoma 102% | SK-MEL-28 melanoma 126% | SK-MEL-2 melanoma 103% | SN12C renal 107% | UO-31 renal 75.1% | ACHN renal 88.5% | CAKI-1 renal 94.7% | A498 renal 104% | CCRF-CEM leukemia 102% | MOLT-4 leukemia 105%

CN1CCn2c(c(Sc3ccc(C(=O)NO)cc3)c3ccccc32)C1=O
active: SNB-75 CNS -17.2% | SNB-19 CNS -26.4% | U251 CNS -60.5% | PC-3 prostate -35.2% | UACC-62 melanoma -61.4% | LOX IMVI melanoma -44.2% | SK-MEL-28 melanoma -33.4% | SK-MEL-2 melanoma -43.3% | SN12C renal -3% | A498 renal 4.23% | CCRF-CEM leukemia -6.26% | MOLT-4 leukemia 1.98%
inactive: HCT-15 colon 14.6% | HT29 colon 44.3% | UO-31 renal 59% | ACHN renal 36.6% | CAKI-1 renal 50.5%

Cc1ccc2c(c1)c(Sc1ccc(C(=O)NO)cc1)c1n2CN(C)CC1
inactive: HCT-15 colon 58.7% | HT29 colon 25.6% | SNB-75 CNS 17.8% | SNB-19 CNS 31% | UO-31 renal 45.9% | ACHN renal 26.8% | CAKI-1 renal 62.9%
active: U251 CNS 2.16% | PC-3 prostate -3.93% | UACC-62 melanoma -1.71% | LOX IMVI melanoma -33.1% | SK-MEL-28 melanoma 7.31% | SK-MEL-2 melanoma 7.15% | SN12C renal 9.16% | A498 renal 6.35% | CCRF-CEM leukemia -5.94% | MOLT-4 leukemia -10.5%

COc1cc(C(F)(F)F)ccc1-c1cc(-c2ccc(F)cc2)n[nH]1
inactive: HCT-15 colon 73.3% | HT29 colon 92.5% | SNB-75 CNS 74.4% | SNB-19 CNS 77.9% | U251 CNS 80% | PC-3 prostate 76% | UACC-62 melanoma 83.9% | LOX IMVI melanoma 96.9% | SK-MEL-28 melanoma 102% | SK-MEL-2 melanoma 118% | SN12C renal 85.2% | UO-31 renal 59.6% | ACHN renal 77% | CAKI-1 renal 78.4% | A498 renal 95.1% | CCRF-CEM leukemia 89.8% | MOLT-4 leukemia 91.2%

C[C@@H](Oc1cc(-c2cnn(C3CC4(CCCNC4)C3)c2)cnc1N)c1c(Cl)ccc(F)c1Cl (some centres not stated)
inactive: HCT-15 colon 16.2% | SNB-75 CNS 10.3% | SNB-19 CNS 72.3% | U251 CNS 29.5% | PC-3 prostate 15.6% | UACC-62 melanoma 14.3% | SN12C renal 21.7% | UO-31 renal 29.7% | ACHN renal 29.5% | CAKI-1 renal 56.6%
active: HT29 colon -47.7% | LOX IMVI melanoma -73% | SK-MEL-28 melanoma -67.2% | A498 renal -10.4% | CCRF-CEM leukemia -6.75% | MOLT-4 leukemia -7.46%

CCOC(=O)c1c(-c2cc(OC)c(OC)c(OC)c2)csc1N
inactive: HCT-15 colon 66.9% | HT29 colon 71.9% | SNB-75 CNS 84.2% | SNB-19 CNS 108% | U251 CNS 97.2% | PC-3 prostate 88.6% | UACC-62 melanoma 88.6% | LOX IMVI melanoma 95.4% | SK-MEL-28 melanoma 91.1% | SK-MEL-2 melanoma 101% | EKVX NSCLC 110% | SN12C renal 105% | UO-31 renal 75.9% | TK-10 renal 93.3% | ACHN renal 99.2% | CAKI-1 renal 68.1% | A498 renal 101% | CCRF-CEM leukemia 83.7% | MOLT-4 leukemia 92.3%

O=C1OCC2=C1C(c1ccc3c(c1)OCO3)CC(=O)N2c1cccc(Cl)c1 (configuration not stated)
inactive: HCT-15 colon 101% | HT29 colon 97.5% | SNB-75 CNS 80.7% | SNB-19 CNS 93% | U251 CNS 99.9% | PC-3 prostate 102% | UACC-62 melanoma 102% | LOX IMVI melanoma 98% | SK-MEL-28 melanoma 101% | SK-MEL-2 melanoma 103% | EKVX NSCLC 96.3% | SN12C renal 95.9% | TK-10 renal 99.6% | ACHN renal 103% | CAKI-1 renal 90.2% | A498 renal 84.6% | CCRF-CEM leukemia 90.9% | MOLT-4 leukemia 95.2%

O=C1C(OCCOc2ccccc2)=C(OCCOc2ccccc2)C(=O)c2ccccc21
inactive: HCT-15 colon 26.7% | HT29 colon 107% | SNB-75 CNS 69.4% | SNB-19 CNS 57.6% | U251 CNS 18.9% | PC-3 prostate 44.4% | SK-MEL-5 melanoma 13.6% | LOX IMVI melanoma 22.6% | SK-MEL-28 melanoma 93.5% | EKVX NSCLC 103% | SN12C renal 51.8% | UO-31 renal 46.9% | TK-10 renal 116% | ACHN renal 73.5% | A498 renal 94.7% | MOLT-4 leukemia 82.9%

CCSc1nnc2c3cc(Br)ccc3n(C)c2n1
inactive: HCT-15 colon 96.7% | HT29 colon 104% | SNB-75 CNS 92.6% | SNB-19 CNS 109% | U251 CNS 101% | PC-3 prostate 81% | UACC-62 melanoma 103% | LOX IMVI melanoma 96% | SK-MEL-28 melanoma 123% | SK-MEL-2 melanoma 97.8% | SN12C renal 102% | UO-31 renal 63.3% | ACHN renal 90.8% | CAKI-1 renal 80.9% | A498 renal 91.5% | CCRF-CEM leukemia 102% | MOLT-4 leukemia 107%

CCCCNNC(=O)c1ccc(Br)cc1
inactive: HCT-15 colon 78.6% | HT29 colon 36.9% | SNB-75 CNS 61.1% | SNB-19 CNS 76.6% | U251 CNS 61.9% | PC-3 prostate 61.4% | UACC-62 melanoma 40.9% | LOX IMVI melanoma 62.1% | SK-MEL-28 melanoma 53.2% | SK-MEL-2 melanoma 44.5% | SN12C renal 75.1% | UO-31 renal 25.1% | ACHN renal 71.4% | CAKI-1 renal 60.1% | A498 renal 30.2% | CCRF-CEM leukemia 46.6% | MOLT-4 leukemia 42.1%

COC(=O)c1ccc(C(=O)Nc2ccccc2N)cc1
active: CCRF-CEM leukemia 4.59%
inactive: HCT-15 colon 83.9% | HT29 colon 86.9% | SNB-75 CNS 78.4% | SNB-19 CNS 85.6% | U251 CNS 72.1% | PC-3 prostate 65.3% | UACC-62 melanoma 61.2% | LOX IMVI melanoma 97.7% | SK-MEL-28 melanoma 94.6% | SK-MEL-2 melanoma 63% | SN12C renal 62.9% | UO-31 renal 36.7% | ACHN renal 88.6% | A498 renal 80.5% | MOLT-4 leukemia 30.4%

Cn1c2ccc(Cl)cc2c2nn(C(=O)c3ccccc3)c(=O)nc21
inactive: HCT-15 colon 96.7% | HT29 colon 108% | SNB-75 CNS 88.3% | SNB-19 CNS 105% | U251 CNS 103% | PC-3 prostate 93.2% | UACC-62 melanoma 107% | LOX IMVI melanoma 98.1% | SK-MEL-28 melanoma 125% | SK-MEL-2 melanoma 100% | SN12C renal 103% | UO-31 renal 71.9% | ACHN renal 95.2% | A498 renal 112% | CCRF-CEM leukemia 96% | MOLT-4 leukemia 99%

COc1cccc(C2CC(=O)Nc3cc4c(cc32)OCO4)c1OC (configuration not stated)
inactive: HCT-15 colon 89.4% | HT29 colon 90.6% | SNB-75 CNS 76.3% | SNB-19 CNS 101% | U251 CNS 85.6% | PC-3 prostate 94.2% | UACC-62 melanoma 96.1% | LOX IMVI melanoma 96.5% | SK-MEL-28 melanoma 111% | SK-MEL-2 melanoma 88.3% | EKVX NSCLC 110% | SN12C renal 103% | UO-31 renal 72.4% | TK-10 renal 87% | ACHN renal 91.8% | CAKI-1 renal 78.4% | A498 renal 77.6% | CCRF-CEM leukemia 82.1% | MOLT-4 leukemia 87.1%

COc1cc(-c2nc(Nc3nc4ccccc4[nH]3)nc(N)c2C#N)cc(OC)c1OC
inactive: HCT-15 colon 59.1% | HT29 colon 32% | SNB-75 CNS 29.2% | SNB-19 CNS 69.2% | U251 CNS 56.8% | PC-3 prostate 44.7% | UACC-62 melanoma 44.5% | LOX IMVI melanoma 69.5% | SK-MEL-28 melanoma 72% | SK-MEL-2 melanoma 59.2% | EKVX NSCLC 74.5% | SN12C renal 92.8% | UO-31 renal 69.9% | TK-10 renal 80.6% | ACHN renal 61.7% | CAKI-1 renal 56.9% | CCRF-CEM leukemia 70.1%

COc1cc(C2CC(=O)Nc3c2ccc2ccccc32)cc(Br)c1OC (configuration not stated)
inactive: HCT-15 colon 27.9% | SNB-19 CNS 39% | U251 CNS 18.6% | PC-3 prostate 15.2% | UACC-62 melanoma 12.1% | LOX IMVI melanoma 25.1% | SK-MEL-28 melanoma 43.6% | EKVX NSCLC 38.9% | SN12C renal 50.2% | UO-31 renal 27.2% | TK-10 renal 34.4% | ACHN renal 45.9% | CAKI-1 renal 27.1% | MOLT-4 leukemia 10.6%
active: HT29 colon -6.29% | SNB-75 CNS -18.6% | SK-MEL-2 melanoma 8.51% | A498 renal 7.93% | CCRF-CEM leukemia -25.7%
